Source: PubChem
This is a sample that favours compounds with a hit; in the whole collection about 1.2% have one here.
IL1B NFkB inh: blocks IL-1B driven NFkB nuclear translocation in HUVEC cells. HUVEC IL-1B NFkB p65 nuclear translocation imaging. inhibition, % at 2 µM. hit rate 0.43% among 94,000. AID 796;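 active means inhibition above about 30% together with a positive call from visual inspection of the well image, limit read from the data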;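 further: nuclear over cytoplasmic p65 intensity ratio measured by imaging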
HUVEC tox IL1B: HUVEC cytotoxicity counter-screen, IL-1B stimulated | hit rate 0.41% among 94,000 | HUVEC cell count loss, Hoechst imaging | cell count reduction, % at 2 µM;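 active means cell count reduction more than 3 SD above the screen-wide mean, cut at about 70% in these data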
Smad3 inh: inhibitors of human Smad3 transcription factor binding. P84022. TR-FRET Smad3/Dy647-FoxH1 peptide binding, europium anti-His. inhibition, % at 25 µM. hit rate 0.29% among 88,000. AID 630;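 active means compounds that reduce the energy-transfer binding signal between the protein and its labelled peptide by more than half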
Target sequence (P84022 whole entry, looked up): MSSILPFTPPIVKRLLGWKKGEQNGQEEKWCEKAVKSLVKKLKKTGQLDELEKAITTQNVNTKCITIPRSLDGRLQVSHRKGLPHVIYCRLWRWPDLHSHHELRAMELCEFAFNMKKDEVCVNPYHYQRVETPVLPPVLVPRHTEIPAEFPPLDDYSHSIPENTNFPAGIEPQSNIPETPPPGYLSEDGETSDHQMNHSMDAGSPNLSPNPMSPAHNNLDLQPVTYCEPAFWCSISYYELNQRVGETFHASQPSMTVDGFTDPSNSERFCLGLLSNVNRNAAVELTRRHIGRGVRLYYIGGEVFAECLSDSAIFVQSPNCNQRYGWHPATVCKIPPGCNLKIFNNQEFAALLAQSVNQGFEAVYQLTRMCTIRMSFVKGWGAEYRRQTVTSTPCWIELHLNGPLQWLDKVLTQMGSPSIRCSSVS
IL1B NFkB pot: enhances IL-1B driven NFkB nuclear translocation. HUVEC IL-1B NFkB p65 nuclear translocation imaging. activation, % at 2 µM. hit rate 0.3% among 94,000. AID 819;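 active means activation above 40%, about the mean plus 3 SD, also judged a hit on visual image review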;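 further: percent activation is computed from the nuclear over cytoplasmic p65 intensity ratio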
Each line names hits and unclear results; the compound was inactive in the other large screens; [ ] = remark or other dose.

CCc1ccc(-n2c(SCc3c(C)noc3C)nnc2-c2ccncc2)cc1	IL1B NFkB pot 67
CC(c1ccccc1)n1cc(C(=O)NCCN2CCOCC2)nn1 (stereo not drawn)	IL1B NFkB pot 53
CCOC(=O)N1CCC(N2C(=O)c3ccccc3C2Nc2ccccc2)CC1 (stereo not drawn)	none
O=C(NCC(F)(F)F)Nc1cccnc1	IL1B NFkB inh 77, HUVEC tox IL1B 90
COC(=O)C1=C(C)OC(N)=C(C#N)C1c1ccc(OC)c(OC)c1OC (stereo not drawn)	none
S=C(Nc1ccc(N2CCOCC2)cc1)Nc1ccc2nc(-c3ccco3)c(-c3ccco3)nc2c1	IL1B NFkB inh 45
O=C(O)C(Cc1ccccc1)N1Cc2ccccc2C1=O (stereo not drawn)	IL1B NFkB pot 40.2
N#CC1=C(c2ccccc2)N=P(N2CCOCC2)(N2CCOCC2)N=C1N1CCOCC1	none (no result: IL1B NFkB inh, HUVEC tox IL1B, IL1B NFkB pot)
C[C@@]12CC[C@H]3c4ccc(OCC(=O)O)cc4CC[C@@H]3[C@H]1CCC2=O	none (no result: IL1B NFkB inh, HUVEC tox IL1B, IL1B NFkB pot)
CC(C)(C)c1ccc(OC(=O)Nc2ccc(O)c(C(=O)O)c2)cc1	Smad3 inh 65.3 (no result: IL1B NFkB inh, HUVEC tox IL1B, IL1B NFkB pot)
COc1ccc(/C=N/NC(=O)CSc2nnc(CCCc3ccc(OC)c(C)c3)o2)cc1	none (no result: Smad3 inh)
Cc1ccc(C)c(/C(O)=C2/C(=O)C(=O)N(CCN3CCOCC3)C2c2ccc(C)o2)c1 (stereo not drawn)	IL1B NFkB pot 107
COc1ccc(OC)c(N(CC(=O)Nc2cccnc2)S(=O)(=O)c2ccc(OC)c(OC)c2)c1	IL1B NFkB inh 91, HUVEC tox IL1B 90
CCOC(=O)c1ccc(Nc2nc(C(=O)OCC)nc3ccccc23)cc1	HUVEC tox IL1B 84
O=C(c1ccccc1)N1CCN(C2CCCCCC2)CC1	none
N#C[C@@H](N=Nc1ccccc1C(=O)O)C(N)=O	none (no result: IL1B NFkB inh, HUVEC tox IL1B, IL1B NFkB pot)
CCOc1ccc(/C=C/[N+](=O)[O-])c2ccccc12	IL1B NFkB inh 60.6 (no result: Smad3 inh)
c1ccc2c(c1)-c1nc3ccccc3cc1[C@@H]2N1CCOCC1	none (no result: IL1B NFkB inh, HUVEC tox IL1B, IL1B NFkB pot)
Cn1c2ccc(F)cc2c2ncn(Cc3ccco3)c(=O)c21	IL1B NFkB inh 32
N#Cc1ccc(CSc2nnc(-c3cnccn3)o2)cc1	none
CC(C)(N)C(=O)N[C@@H]1C(=O)N2[C@H]1SC(C)(C)[C@H]2C(=O)O	none (no result: IL1B NFkB inh, HUVEC tox IL1B, IL1B NFkB pot)
COc1ccc(C2=NOC(C(=O)NCCCN3CCOCC3)C2)cc1 (stereo not drawn)	IL1B NFkB pot 46.8
N#Cc1c(-n2cccc2/C=N/O)sc2c1CCCC2	none
N#Cc1c(SCC(N)=O)nc2c(c1-c1ccc(OCc3ccccc3)cc1)CCCC2	HUVEC tox IL1B 86
C[C@@]12CC[C@@H]3[C@H](CCC4=CC(=O)CC[C@]43C)[C@H]1CC[C@H]2C(=O)COS(=O)(=O)c1ccc(Br)cc1	none (no result: IL1B NFkB inh, HUVEC tox IL1B, IL1B NFkB pot)
Clc1cccc(OCCn2cncn2)c1Cl	IL1B NFkB pot 45
N#Cc1ccc(CNc2cnccn2)cc1	HUVEC tox IL1B 94 (no result: Smad3 inh)
CCOC(=O)CSc1nc(C)cc(C)c1C#N	IL1B NFkB inh 50
CCCS(=O)(=O)N1CCCC(C(=O)NC2CCCC(C)C2C)C1 (stereo not drawn)	none
O=C(O)CNC(=O)c1ccccc1NC(=O)c1ccco1	none
O=C(c1cccs1)N1CCN(C2CCCCC2)CC1	none
CCc1nnc(NC(=O)CCC(=O)N2CCCC2)s1	IL1B NFkB pot 79
COc1ccc(-n2c(SCC(=O)N3CCCC3)nc3c([nH]c4ccccc43)c2=O)cc1	none (no result: IL1B NFkB inh, HUVEC tox IL1B, IL1B NFkB pot)
Cc1cc(C)c(C#N)c(SCc2ccccc2)n1	HUVEC tox IL1B 91
COc1ccccc1OCC(=O)NCC1CCCCC1	IL1B NFkB inh 95.7, HUVEC tox IL1B 93.5
O=S(=O)(C/C(=C/CO)S(=O)(=O)c1ccccc1)c1ccccc1	IL1B NFkB inh 51 (no result: Smad3 inh)
COc1cc(OC)cc(C(=O)NN2CCCCC2)c1	IL1B NFkB inh 56 (no result: Smad3 inh)
COCc1[nH]nc2c1C(c1ccccc1Cl)C(C#N)=C(N)O2 (stereo not drawn)	HUVEC tox IL1B 88
O=C(N/N=C/c1ccc2c(c1)CCC2)c1ccccc1O	none (no result: IL1B NFkB inh, HUVEC tox IL1B, IL1B NFkB pot)
O=C(O)[C@@H]1[C@H](C(=O)NCc2ccccn2)[C@@H]2C=C[C@H]1O2	none (no result: IL1B NFkB inh, HUVEC tox IL1B, IL1B NFkB pot)
CC(C)NC(=O)c1nc2ccccc2s1	HUVEC tox IL1B 74.3
C/C(N[O-])=C(\C)[N+]([O-])=[Rh][Cl].CC(=N\[O-])/C(C)=N/[O-].NC(N)=[SH+]	none (no result: IL1B NFkB inh, HUVEC tox IL1B, IL1B NFkB pot)
CCC(Sc1ccc2nnc(-c3ccc(F)cc3)n2n1)C(=O)OC (stereo not drawn)	HUVEC tox IL1B 82.2
Nc1ccn([C@H]2O[C@H](COC(=O)C34CC5CC(CC(C5)C3)C4)[C@@H](O)[C@@H]2O)c(=O)n1	none (no result: IL1B NFkB inh, HUVEC tox IL1B, IL1B NFkB pot)
Cc1c(C(=O)NCCc2ccccc2)oc2ccc(S(=O)(=O)N3CCC4(CC3)OCCO4)cc12	none
O=C(CCN1Cc2ccccc2C1)c1ccc2c(c1)OCCO2	none
CCCNC(=O)Cn1cnc2sc(C(=O)Nc3cc(OC)c(OC)c(OC)c3)c(C)c2c1=O	none
O=C(O)CN(CCN(CC(=O)O)CC(=O)O)CC(=O)O.[Mn+2]	none (no result: IL1B NFkB inh, HUVEC tox IL1B, IL1B NFkB pot)
O=C(COC(=O)c1ccncc1)Nc1cc(Cl)ccc1Cl	none
CC(C)(CO[C@@H]1C[C@@H]2CC[C@@]1(C)C2(C)C)[N+](=O)[O-]	none (no result: IL1B NFkB inh, HUVEC tox IL1B, IL1B NFkB pot)
Cc1ccc(-c2ccc(=O)[nH]n2)cc1	IL1B NFkB inh 98, HUVEC tox IL1B 82
COc1cc2c(cc1O)[C@@H](c1cc(O)c(O)c(OC)c1)[C@](O)(C(=O)O)[C@@H](CO)[C@@H]2O	none (no result: IL1B NFkB inh, HUVEC tox IL1B, IL1B NFkB pot)
NC(=O)C1(N2CCCCC2)CCN(C(=O)c2cccs2)CC1	IL1B NFkB pot 40
O=C(c1csc2ccccc12)N1CCN(c2ccc(Cl)c(Cl)c2)CC1	IL1B NFkB inh 62 (no result: Smad3 inh)
O=C(CSc1nnc(CNc2ccc(F)cc2)n1Cc1ccco1)N1CCCC1	none (no result: IL1B NFkB inh, HUVEC tox IL1B, IL1B NFkB pot)
CN(Cc1ccccc1)C(=O)c1ccccc1NC(=O)c1ccco1	HUVEC tox IL1B 88, IL1B NFkB pot 42
CC12C=CC3(O1)C(C(=O)N(c1cccnc1)C3C(=O)NC1CCCCC1)C2C(=O)Nc1ccccc1 (stereo not drawn)	IL1B NFkB inh 31
CCN(CC)C(=O)Cn1cnc2sc(C(=O)Nc3cc(OC)c(OC)c(OC)c3)c(C)c2c1=O	IL1B NFkB pot 42
COc1ccc([C@@H](Nc2ncccn2)c2cc3c(cc2O)OCO3)cc1	none (no result: IL1B NFkB inh, HUVEC tox IL1B, IL1B NFkB pot)
N=C1[C@H](O)[C@]2(I)c3ccccc3N3C(=N)[C@H](O)[C@@H]4c5ccccc5N1[C@@H]4[C@@H]32	Smad3 inh 57 (no result: IL1B NFkB inh, HUVEC tox IL1B, IL1B NFkB pot)
O=C1C(=O)N(CCCn2ccnc2)C(c2cccnc2)/C1=C(/O)c1ccc(Cl)cc1 (stereo not drawn)	none (no result: IL1B NFkB inh, HUVEC tox IL1B, IL1B NFkB pot)
N/C(=N/O)c1cn([C@H]2O[C@@H](CO)[C@H](O)[C@H]2O)c2ncnc(NO)c12	none (no result: IL1B NFkB inh, HUVEC tox IL1B, IL1B NFkB pot)
COc1ccc(OC)c(-n2c(-c3ccc(C)cc3)n[nH]c2=S)c1	HUVEC tox IL1B 88
CCCCNc1c(CN)cnc2cc(Cl)ccc12	none (no result: IL1B NFkB inh, HUVEC tox IL1B, IL1B NFkB pot)
C[N@@+]1(CCC(=O)c2ccccc2)CC[C@H]2CC[C@H](C2)C1	none (no result: IL1B NFkB inh, HUVEC tox IL1B, IL1B NFkB pot)
Cn1c(SCC(=O)Nc2ccc3c(c2)OCO3)nnc1-c1cnccn1	HUVEC tox IL1B 86
Cc1ccc(OCC(=O)Nc2ccc(O)c(C(=O)O)c2)cc1C	none
COC(=O)c1[nH]c2cccc(OC)c2c1NC(=O)CN1CCOCC1	none
CCOC(=O)CNC(=O)C(CC(C)C)NC(=O)C1CCCCC1 (stereo not drawn)	none
